Reference: PubChem BioAssay AID1986 (Sanford-Burnham Center for Chemical Genomics, 2009)
About 890 (0.31%) of roughly 290,000 compounds were called active. Cut-off read from the data, not from the text of the source: active = inhibition mostly above about 52% (no sharp cut-off); inactive = mostly below about 76%. The full list was thinned out, with actives kept by preference.

Assay: cell-free HIV fusion peptide-binding blockers – biochemical, uHTS, fluorescence dequenching, primary screen (AID 1986)
Conditions: 30 min, stronger effect = higher value
[1] = measured here: repeat confirmation average inhibition, at 18.6 µM

| Structure (SMILES) | inhibition (at 20 µM) | inhibition [1] [%] |
| --- | --- | --- |
| O=C(Nc1ccc(Cl)cc1)Nc1ccc2c(c1)OCO2 | -0.2% (inactive) | – |
| CC1CCN(Cc2c(O)ccc3c2O/C(=C\c2ccco2)C3=O)CC1 | 56.7% (active) | 90.4 |
| CC(C(=O)Nc1ccc(C(=O)O)c(O)c1)N1C(=O)/C(=C\c2ccco2)SC1=S (centres undefined) | 78.3% (active) | – |
| Cc1cc(S(=O)(=O)N2CCOCC2)ccc1OCC(=O)Nc1cccc(F)c1 | -1.3% (inactive) | – |
| Nc1c(C(=O)Nc2ccccc2)sc2nc3c(c(-c4ccco4)c12)CCC3 | -1.5% (inactive) | – |
| CCC1=NN2C(=N)/C(=C\c3cccn3-c3ccc(Br)cc3)C(=O)N=C2S1 | 12.9% (inactive) | – |
| O=C1C(=Cc2cccn2-c2ccccc2)C(=O)c2ccccc21 | 50.1% (inactive) | 28.2 |
| COc1cccc(N=C2NC(=O)/C(=C/c3cc([N+](=O)[O-])ccc3O)S2)c1 | 64.2% (inactive) | 33 |
| CN(C)c1cncc(C(=O)O)c1 | -0.6% (inactive) | – |
| O=C(/C=C/c1ccc(OCCCF)cc1)NCc1ccc(Cl)c(Cl)c1 | 1.7% (inactive) | – |
| Fc1ccc(OCCCCCCN2CCCC2)cc1 | 0.7% (inactive) | – |
| N#C/C(=C\c1ccc(N2CCOCC2)o1)C(=O)NCC1CCCO1 (centres undefined) | 118% (active) | 68 |
| Cc1ccc(/C=C2\SC(N3CCCCC3)=NC2=O)cc1 | -1.2% (inactive) | – |
| Nc1ccc2c3c(cccc13)C(=O)N(c1ccccc1)C2=O | 142% (inactive) | – |
| COc1cccc(-c2c(C(=O)N/N=C(\C)COc3ccccc3)nnn2-c2nonc2N)c1 | -1.6% (inactive) | – |
| O=C(COc1ccc(Br)cc1Cl)NC(=S)Nc1ccccn1 | -1.1% (inactive) | – |
| Clc1ccccc1OCCn1nnc2ccccc21 | -2% (inactive) | – |
| CC[n+]1c(/C=C/c2c[nH]c3ccccc23)ccc2cc(C)ccc21 | 142% (inactive) | – |
| CCN(CC)S(=O)(=O)c1ccc(C(=O)/C=C/c2ccc(-c3ccc([N+](=O)[O-])cc3)o2)cc1 | 73.1% (active) | 88.1 |
| COc1cc(/C=C2\SC(=Nc3ccc(F)cc3)N(c3ccc(F)cc3)C2=O)ccc1OCC(=O)O | 35.3% (inactive) | – |
| CC(C)N1CC=C2C(C#N)=C(N)C(C#N)(C#N)C(c3ccccc3)C2C1 (centres undefined) | 86.9% (active) | – |
| Cc1ccc(/C=C(/C#N)C(=O)NC(C)c2ccccc2)o1 (centres undefined) | 3.2% (inactive) | – |
| COc1cc(/C=C(\C#N)c2nc3ccc(C)cc3[nH]2)c([N+](=O)[O-])cc1OC | -2.7% (inactive) | – |
| O=C(O)c1cccc(-n2cccc2C=C2C(=O)c3ccccc3C2=O)c1 | 30.1% (inactive) | – |
